Among the test systems are NCI-H23 lung; NCI-H226 lung; NCI-H322M lung; HOP-62 NSCLC; NCI-H460 lung; HOP-92 NSCLC; NCI-H522 lung; A549/ATCC NSCLC; 786-0 renal; COLO 205 colon.
What all share (experiment): NCI-60 one-dose screen, 48 h (100 = growth as untreated, 0 = no growth, -100 = all killed)
What all share (settings): 10 µM unless noted

The panel holds about 83,000 compounds, 20% with a hit somewhere; the sample as a whole holds those more often.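 Interpretation: 100, growth as untreated; towards 0, rising growth inhibition; 0, no net growth; 0 to -100, cell death. Compounds scoring below 10 were considered active.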 Unmarked numbers belong to inactive results. The source made the active and inactive calls.

For the compound `CCN1CCN(c2nc(NCCCNc3ccnc4cc(Cl)ccc34)c3ccccc3n2)CC1`, the growth is 64.3% with NCI-H23 lung; 60.4% in the assay with NCI-H226 lung; 45.4% with NCI-H322M lung; 32.4% with HOP-62 NSCLC; 16.3% with NCI-H460 lung; 64.9% in the assay on HOP-92 NSCLC. Moreover, the growth in the assay with NCI-H522 lung is -21.5% (active); in the assay on A549/ATCC NSCLC, 18.8%; with 786-0 renal, 30.7%; with COLO 205 colon, -22.9% (active).

Consider `CN(C)c1ccc(NC(=O)c2ccc(/C=C/C(=O)c3ncc[nH]3)cc2)cc1`, for which the growth with NCI-H23 lung is 59.8%; in the assay with NCI-H226 lung it was 89.1%; with NCI-H322M lung it was 76.1%; with HOP-62 NSCLC, 54.7%; in the assay with NCI-H460 lung it was 25.4%; with HOP-92 NSCLC it was 94.1%. Further, the growth is 59.4% in the assay on NCI-H522 lung, 63.1% in the assay on A549/ATCC NSCLC, 47.1% in the assay on 786-0 renal and 37.6% in the assay with COLO 205 colon.

Regarding `C#CC(F)(F)[C@]1(O)CC[C@H]2[C@@H]3CCC4=CC(=O)CCC4=C3[C@@H](c3ccc(C4CC4)cc3)C[C@@]21C`, the growth was -53.3% (active) in the assay with NCI-H23 lung; 63.3% with NCI-H226 lung; 88.4% in the assay on NCI-H322M lung; 9.06% (active) with HOP-62 NSCLC; 57.1% in the assay on NCI-H460 lung; -60.2% (active) in the assay on HOP-92 NSCLC. For the same compound, the growth is -70.1% (active) in the assay with NCI-H522 lung, 11.5% with A549/ATCC NSCLC, -77.3% (active) in the assay on 786-0 renal and 29.5% in the assay with COLO 205 colon.

Consider `CCNC(=O)Oc1ccc(/C(=C(\C)c2ccc(Cl)cc2)c2ccc(OCCN(CC)CC)cc2)cc1`, for which the growth is 65.6% in the assay with NCI-H23 lung; 76.7% with NCI-H226 lung; 68.7% with NCI-H322M lung; 54.6% in the assay with HOP-62 NSCLC; 7.6% (active) with NCI-H460 lung; 57.9% in the assay with HOP-92 NSCLC. In addition, the growth in the assay on NCI-H522 lung is 55.4%; in the assay with A549/ATCC NSCLC it was 45.8%; in the assay with 786-0 renal it was 24.7%; in the assay with COLO 205 colon it was -57.8% (active).

With `CC1SC(c2ccc(N(C)C)cc2)N(NC(=O)C(O)(c2ccccc2)c2ccccc2)C1=O` (stereo not given), the growth in the assay on NCI-H23 lung was 98.5%; with NCI-H226 lung it was 105%; in the assay with NCI-H322M lung, 81%; in the assay on HOP-62 NSCLC, 97.1%; in the assay with NCI-H460 lung it was 144%; in the assay on HOP-92 NSCLC, 74.6%. Besides, the growth was 84.6% with NCI-H522 lung, 79.6% in the assay with A549/ATCC NSCLC, 97.7% in the assay with 786-0 renal and 102% in the assay with COLO 205 colon.

For the compound `COc1cc(/C=C/C(=O)c2cccnc2Nc2ccc(F)cc2)cc(OC)c1OC`, the growth with NCI-H23 lung is 40.2%; with NCI-H226 lung it was 43%; in the assay on NCI-H322M lung it was 103%; in the assay on HOP-62 NSCLC, 43.6%; in the assay on NCI-H460 lung, 22.5%; in the assay with HOP-92 NSCLC, 37.7%. The growth in the assay on NCI-H522 lung is 29.7%; in the assay on A549/ATCC NSCLC, 32.9%; in the assay on 786-0 renal it was 70.3%; in the assay on COLO 205 colon it was 83.9%.

Consider `COc1ccc(/C=C/C(=O)c2ccc(O)c(CN3CCN(c4cc5c(cc4F)c(=O)c(C(=O)O)cn5C4CC4)CC3)c2)cc1`, for which the growth is 37.7% in the assay on NCI-H23 lung; 52.2% with NCI-H226 lung; 22.6% in the assay with NCI-H322M lung; 19.5% with HOP-62 NSCLC; 51.4% with NCI-H460 lung; 10.1% with HOP-92 NSCLC. Further, the growth in the assay with NCI-H522 lung is 16.9%; with A549/ATCC NSCLC, 22.3%; in the assay with 786-0 renal, 27.8%; with COLO 205 colon, 102%.

For the compound `COc1ccc(C(=O)COc2cccc(/C=C3\CSc4ccccc4C3=O)c2)cc1`, the growth with NCI-H23 lung is 12.9%; in the assay with NCI-H226 lung it was 79.9%; with NCI-H322M lung it was 62.4%; in the assay on HOP-62 NSCLC it was 86.9%; with NCI-H460 lung, 72.6%; with HOP-92 NSCLC, 60.4%. For the same compound, the growth was -63.1% (active) with NCI-H522 lung, 87.4% in the assay with A549/ATCC NSCLC, 80.2% in the assay with 786-0 renal and 105% in the assay with COLO 205 colon.

With `COc1cc(C2CC(=O)c3ccccc3N2)cc(OC)c1OC` (stereo not given), the growth in the assay with NCI-H23 lung is 95.7%; in the assay on NCI-H226 lung, 82.6%; with NCI-H322M lung it was 102%; with HOP-62 NSCLC, 97.6%; with NCI-H460 lung, 101%; with HOP-92 NSCLC, 92.2%. The growth in the assay with NCI-H522 lung was 54%; with A549/ATCC NSCLC, 84.6%; in the assay with 786-0 renal it was 102%; in the assay on COLO 205 colon, 113%.

With `O=C1/C(=C/C(Cl)=C/c2ccccc2)SC(=S)N1CCc1ccc(O)cc1`, the growth in the assay on NCI-H23 lung is -18.1% (active); with NCI-H226 lung, 55.7%; in the assay on NCI-H322M lung, 44%; in the assay on HOP-62 NSCLC it was -6.2% (active); with NCI-H460 lung, 0.138% (active); in the assay on HOP-92 NSCLC, -1.85% (active). Besides, the growth in the assay on NCI-H522 lung is -7.91% (active); with A549/ATCC NSCLC, -5.56% (active); in the assay with 786-0 renal, -47% (active); in the assay on COLO 205 colon it was -9.3% (active).

As for `Cc1nn(-c2ccc(F)cc2)c2ncnc(Oc3ccc(NC(=O)Nc4ccc(Cl)c(C(F)(F)F)c4)cc3)c12`, the growth with NCI-H23 lung was 96.7%; with NCI-H226 lung, 103%; in the assay on NCI-H322M lung it was 100%; in the assay on HOP-62 NSCLC, 105%; in the assay with NCI-H460 lung, 101%; in the assay with HOP-92 NSCLC it was 104%. Besides, the growth with NCI-H522 lung was 99.7%; in the assay on A549/ATCC NSCLC it was 96.2%; in the assay with 786-0 renal, 106%; with COLO 205 colon, 109%.

Regarding `Cc1cc(N2CCN(C)CC2)nc(NC2CCCC(Nc3ccnc4cc(Cl)ccc34)C2)n1` (stereo not given), the growth in the assay on NCI-H23 lung is 35.9%; in the assay with NCI-H226 lung, 5.72% (active); in the assay with NCI-H322M lung it was -6.32% (active); in the assay with HOP-62 NSCLC it was -31.2% (active); with NCI-H460 lung, -26.6% (active); in the assay with HOP-92 NSCLC, -69.9% (active). In addition, the growth in the assay with NCI-H522 lung was -46.4% (active); in the assay on A549/ATCC NSCLC, 3% (active); with 786-0 renal it was -60.5% (active); in the assay with COLO 205 colon it was -76.1% (active).

`FC(F)(F)c1nc2c(NCc3ccc(-c4ccccc4)cc3)cccc2[nH]1`: the growth in the assay with NCI-H23 lung is 80.8%; with NCI-H226 lung, 79%; in the assay with NCI-H322M lung, 85.8%; with HOP-62 NSCLC it was 106%; in the assay with NCI-H460 lung it was 44.8%; with HOP-92 NSCLC, 62%. For the same compound, the growth with NCI-H522 lung was 50.8%; in the assay with A549/ATCC NSCLC, 55.5%; with 786-0 renal, 85%; in the assay on COLO 205 colon it was 90.3%.

In the case of `Cc1cc(NS(=O)(=O)c2ccc(-c3cnc(C4CC4)o3)cc2)ccc1Cl`, the growth in the assay with NCI-H23 lung was 24.3%; in the assay with NCI-H226 lung it was 58.4%; with NCI-H322M lung, 44.7%; with HOP-62 NSCLC, 34.1%; with NCI-H460 lung it was 7.65% (active); in the assay with HOP-92 NSCLC, 60.7%. In addition, the growth in the assay on NCI-H522 lung is -11.7% (active); in the assay with A549/ATCC NSCLC it was 15.3%; in the assay on 786-0 renal, 33.7%; in the assay on COLO 205 colon it was -13.7% (active).

With `COc1cc(/C=C/C(=O)Nc2cccnc2Nc2ccc(F)cc2)cc(OC)c1OC`, the growth was 99.6% in the assay on NCI-H23 lung; 99% in the assay on NCI-H226 lung; 107% in the assay with NCI-H322M lung; 103% with HOP-62 NSCLC; 112% with NCI-H460 lung; 74.8% in the assay on HOP-92 NSCLC. In addition, the growth with NCI-H522 lung is 48.9%; in the assay on A549/ATCC NSCLC, 70.1%; in the assay with 786-0 renal, 92.8%; in the assay on COLO 205 colon it was 113%.

The record behind these values is PubChem BioAssay (NCI).
